Each structure is given as a SMILES string. The whole screen tested about 370,000 compounds, of which about 5,400 (1.5%) were called active. This is one part of a sample in which actives are shown more often than they occur. A number with no mark means an inactive call.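 The calls were made as follows: active = activation above the mean of all tested compounds plus 3 SD (cut at about 5.5% in these data); inactive = the rest.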

The assay concerns DAF-12 nuclear receptor (Haemonchus contortus). Put plainly: H. contortus DAF-12 nuclear receptor activators, primary screen, cell-based, luminescence, HEK293, lit1-tk-luc reporter (AID 652067).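 Also: 100% = response to 3 µM Δ7-dafachronic acid high control.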 The conditions noted are these: HEK293 hcDAF-12 lit1-tk-luc reporter, at 6.8 µM, stronger effect = higher value, 0% DMSO, 100% Δ7-dafachronic acid.
As for `NNc1nc2c(Cl)cccc2s1`, the activation was 10% (active).
The same measure for `CN1C(=O)/C(=N/OC(=O)c2ccccc2Br)c2ccccc21`: -0.66%; for `C=CCOC/C=C/C#CCN(CC=C)Cc1ccc(OC)cc1OC`: -3.48%; for `Cc1cc(NC(=O)Nc2ccccc2[N+](=O)[O-])no1`: -0.4%.
To `c1ccc2[nH]c(-c3nc4ccccc4[nH]3)nc2c1` belongs 11.1% (active); to `NC(=O)c1ncn([C@@H]2O[C@H](C(=O)O)[C@@H](O)[C@H]2O)n1`, -0.43%; to `CCOCc1nnc(NC(=O)CCC2CCCCC2)s1`, -1.11%.
To `O=C(Nc1cc(F)cc(F)c1)OC1CCC12CCC(c1ccccc1)CC2` (stereo not drawn) belongs 1.63%; to `CCc1nc(N2CCN(C(C)=O)CC2)c2c3c(sc2n1)CCCC3`, 0.85%.
`O=c1c2c(nc3cc(-c4cccc(Cl)c4)[nH]n13)CCCC2`: the activation was 8.74% (active).
Turning to `N#Cc1nc(N)nc(N(c2ccccc2)c2ccccc2)n1`, the activation is -1.6%.
To `N#Cc1cccc(C(=O)NCC2CCN(C(=O)C(=O)c3cc4ccccc4o3)CC2)c1` belongs -1.58%.
With `Cc1ccc(Cn2cc(CN3[C@@H](C)COc4cc(Br)ccc4S3(=O)=O)nn2)cc1`, the activation is -3.6%.
To `COC(=O)[C@]12C[C@H](CC(=O)NCc3ccccc3)C(=O)N(CCC3=CCCCC3)C1=C[C@H](C(C)C)O[C@@H]2C1CC1` belongs -1.01%.
The same measure for `O=C(Nc1ncccc1O)c1ccc(S(=O)(=O)N2CCCC2)cc1`: 1.37%.
To `CC(=O)NC(c1ccccc1)c1nc(-c2ccccc2C)cs1` (stereo not drawn) belongs 3.96%.
Take `O=C(c1cc2ccccc2o1)N1CCN(Cc2ccccc2)CC1`: the activation is -2.1%.
On to `C#CCN([C@@H](C)C(=O)OCC)S(=O)(=O)c1ccc(Br)cc1F`, for which the activation is -0.18%.
The same measure for `COc1ccc(C(=O)Nc2sc(C)c(C)c2CN2CCOCC2)cc1`: 7.53% (active); for `COc1ccc(C(=O)NN2C(=O)C3C(c4ccccc4)C=CC(c4ccccc4)C3C2=O)cc1` (stereo not drawn): 0.07%; for `COc1cccc(NC(=O)COC(=O)c2ccc3ccccc3n2)c1`: 4.16%.
The same measure for `O=C1CC[C@@]23CCCN2C(=O)CCC[C@H]3[C@H]1Cc1ccccc1`: -0.12%.
To `CC1CCCN(c2cccc3c2S(=O)(=O)N(Cc2ccc(F)cc2)[C@@H](C)[C@H](c2ccccc2)O3)C1` (stereo partly drawn) belongs -1.13%; to `Cc1ccc(NC(=O)CNCc2ccccn2)cc1S(=O)(=O)N(C)C`, 0.26%; to `CCc1cc2c(=O)c(-c3ccon3)c(N)oc2cc1OC`, 7.31% (active).
As to `CN(CCO)c1cccc2c1S(=O)(=O)N(Cc1cn(Cc3ccc(C(F)(F)F)cc3)nn1)Cc1ccccc1O2`, the activation is 1.99%.
The same measure for `C=CCN1C(=O)N(Cc2ccccc2)c2ccccc2S1(=O)=O`: 2.1%; for `COc1cc(/C=N/Nc2nc3ccccc3s2)ccc1O`: 11.4% (active); for `COc1ccccc1OCC(=O)O/N=C(\N)c1ccccn1`: 7.16% (active).
The same measure for `CCN1C(=O)N[C@@H]2C[C@H](C(=O)N3CCCC3)[C@H](C)[C@H](c3ccccc3)C[C@@H]21`: 0.19%; for `CN(NC(=O)C1CC(=O)N(c2ccccc2)C1)C1=NS(=O)(=O)c2ccccc21` (stereo not drawn): 1.93%; for `O=C(CCn1ccc([N+](=O)[O-])n1)Nc1nccs1`: -1.81%.
The same measure for `CCc1ccc(C2=CC(=O)CC(C)(C)C2=O)cc1`: 1.24%; for `O=C(Nc1cccc(F)c1)c1cc(-c2ccco2)nc2ccccc12`: 5.67% (active).
Take `Cc1ccc(S(=O)(=O)NCCC(=O)NCc2ccc(Cl)cc2)cc1C`: the activation was 2.24%.
For `O=C(O)c1ccccc1-c1ccccc1C(=O)Nc1cccc2ccccc12`, the activation is 5.93% (active).
To `C=CCN1C(=O)[C@@H](CC(=O)NCCCCc2ccccc2)[C@]2(C(=O)OCC)CCCCC/C=C/12` belongs -0.4%; to `CCOc1ccc2nc(Cl)c(C3CC(c4ccccc4)=NN3C(=O)c3cccs3)cc2c1` (stereo not drawn), -2.57%; to `COc1ccc(C2CC(c3cccs3)=NN2C(=O)CSc2nnc(N)s2)cc1OC` (stereo not drawn), -1.14%.
To `CC(=O)N1C(=O)/C(=C2\SC(=S)N(NC(=O)c3ccc(O)cc3)C2=O)c2ccccc21` belongs 8.31% (active); to `CC(=O)Oc1ccc2c(=O)oc(-c3ccc([N+](=O)[O-])cc3)nc2c1`, -2.73%; to `Nc1nc2c(ncn2[C@@H]2O[C@H](C(=O)N[C@@H](Cc3ccccc3)C(=O)NCc3ccccc3)[C@@H](O)[C@H]2O)c(=O)[nH]1`, 1.55%.
For `COC(=O)C1CN(CC(C)C)CCS(=O)(=O)N1Cc1ccc(C)cc1` (stereo not drawn), the activation was -1.58%.
With `COc1cccc(N(C)C(=O)[C@@H](C)[C@@H](O)c2ccc3ccccc3c2)c1`, the activation is -0.46%.
On to `COc1ccccc1-c1sc2ccccc2c1C#CC1(O)CCCCC1`, for which the activation is 1.87%.
To `Nc1ccccc1/C=N\N=C/c1ccccc1N` belongs 8.99% (active); to `COc1ccc(-c2nnn(Cc3nc(N)nc(N4CCCCC4)n3)n2)cc1`, -2.9%; to `Cc1ccc(C)c(NC(=O)COC(=O)Cn2c(C)csc2=O)c1`, -0.15%.
As to `C[C@H](CO)N1C[C@H](C)[C@@H](CN(C)C(=O)Nc2ccccc2F)OCc2cn(nn2)CCCC1=O`, the activation is -0.15%.
To `Cc1cc(OC(=O)NCCc2ccc(F)cc2)ccc1F` belongs -1.94%.
Consider `CC1CCCCC1NC(=O)/C(C#N)=C/C=C/c1ccccc1[N+](=O)[O-]` (stereo not drawn), for which the activation was -0.31%.
The same measure for `CCCN1C(=O)c2[nH]nc(-c3ccccc3)c2C1c1ccccc1` (stereo not drawn): -1.32%; for `COc1ccccc1Nc1ncc(C(C)=O)c(C)n1`: -0.49%.
To `NS(=O)(=O)c1ccc2nc(NC(=O)CS(=O)(=O)c3ccc(F)cc3)sc2c1` belongs 9.74% (active); to `CC(=O)OC12CCCN(C1)/C(=C/c1ccncc1)C2` (stereo not drawn), -0.38%; to `Cc1ccccc1CN1CCCCC(NC(=O)Nc2ccccc2F)C1=O` (stereo not drawn), -3.94%.
To `Cc1ccnc(NC(=O)CCNS(=O)(=O)c2ccc(C)c(C)c2)c1` belongs 9.81% (active); to `Cc1cc(C(F)(F)F)c(C#N)c(SCC(=O)NC2CC2)n1`, -2.02%.

The record behind these values is PubChem BioAssay AID652067 (The Scripps Research Institute Molecular Screening Center, 2013).
